ANO1 block – blocks the mouse calcium-activated chloride channel TMEM16A; 310,000 tested, 1.2% active; normalized B-score (activity score, 25-100; higher = stronger inhibition) at 10 µM; HEK293 TMEM16A/YFP iodide influx fluorescence, ionomycin; Q8BHY3;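 active means ratio plate-corrected score three or more library SD toward inhibition, starting fluorescence score within five deviations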;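 further: score derived from kinetic fluorescence span divided by baseline fluorescence per well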
FID counter – displaces DNA intercalator in HCV helicase counter-screen; inhibition, % at 7.9 µM; DNA fluorescent intercalator displacement, fluorescence; 290,000 tested, 0.17% active; in the data active means inhibition above about 37%;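 further: higher means more ethidium bromide displaced from hairpin DNA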
PP5 primary – inhibitors of human protein phosphatase 5 (PP5) | purified PP5c, OMFP substrate fluorescence | AID 1987 | 320,000 tested, 0.18% active | inhibition, % at 6.7 µM;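 active means inhibition above the campaign's mean inhibition across all tested compounds plus 3 SD, cut at about 9.5% in these data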
TMEM16A act – mouse TMEM16A channel activation, primary screen; Q8BHY3; HEK293 TMEM16A/YFP-H148Q/I152L, iodide quench fluorescence; active compounds read low; B-score at 10 µM; 340,000 tested, 0.3% active; AID 623877;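 active means fluorescence-ratio B-score plate-corrected deviation score at least 3 library SD below zero, with starting fluorescence score within 5 deviations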;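 further: channel opened by trigger with iodide after compound preincubation; score built on the fluorescence ratio of max minus min over baseline; more negative score means more quench and so TMEM16A activation or potentiation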
PP1 inh – PP1-alpha (human) inhibition in PP5 counter-screen. purified PP1alpha, OMFP fluorescence. 320,000 tested, 0.9% active. P62136. inhibition, % at 6.7 µM. AID 2235;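 active means inhibition above the mean inhibition of all tested compounds plus 3 SD, computed separately for each screening campaign, cut at about 15% in these data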
PREPL inhibitor – inhibits the human prolyl oligopeptidase-like enzyme; Q4J6C6; recombinant PREPL, fluorescence polarization activity-based probe; inhibition, % at 5.96 µM; 320,000 tested, 0.68% active
Target sequence (Q4J6C6 whole entry, looked up): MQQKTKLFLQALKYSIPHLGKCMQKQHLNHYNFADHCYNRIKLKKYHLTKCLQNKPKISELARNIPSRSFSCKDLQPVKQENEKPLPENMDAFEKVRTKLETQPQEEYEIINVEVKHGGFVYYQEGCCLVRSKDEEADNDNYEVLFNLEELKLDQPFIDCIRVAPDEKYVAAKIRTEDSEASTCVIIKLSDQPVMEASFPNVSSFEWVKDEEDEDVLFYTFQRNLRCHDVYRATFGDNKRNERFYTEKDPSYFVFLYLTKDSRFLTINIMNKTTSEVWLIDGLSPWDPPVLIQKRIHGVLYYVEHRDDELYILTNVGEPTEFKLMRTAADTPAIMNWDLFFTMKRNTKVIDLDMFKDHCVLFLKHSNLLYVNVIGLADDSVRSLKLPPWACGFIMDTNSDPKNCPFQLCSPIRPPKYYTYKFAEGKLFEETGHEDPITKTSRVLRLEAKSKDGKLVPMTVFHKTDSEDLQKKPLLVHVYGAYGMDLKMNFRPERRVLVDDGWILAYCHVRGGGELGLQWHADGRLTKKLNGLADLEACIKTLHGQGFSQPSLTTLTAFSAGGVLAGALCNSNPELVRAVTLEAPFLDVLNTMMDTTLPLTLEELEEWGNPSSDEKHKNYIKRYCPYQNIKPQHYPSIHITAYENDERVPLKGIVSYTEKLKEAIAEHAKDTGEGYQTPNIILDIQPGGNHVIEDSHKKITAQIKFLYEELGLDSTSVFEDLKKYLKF
PREPL confirm – human PREPL inhibition, confirmation; 2,000 tested, 67% active; AID 2803; recombinant PREPL, fluorescence polarization activity probe; shares compounds with PREPL inhibitor; inhibition, % at 5.96 µM
TMEM16A reconf – reconfirmed blocker of mouse TMEM16A calcium-activated chloride channel; inhibition, % at 10 µM; 2,300 tested, 39% active; HEK293 TMEM16A/YFP-H148Q, iodide quench fluorescence; ionomycin added to raise cell calcium; shares compounds with ANO1 block;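 active means mean duplicate percent inhibition, scaled so buffer wells are 0 and the reference blocker 100, over three buffer SD above buffer mean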
HEK293 Ca mobil – counter-screen for TMEM16A inhibitors: effect on calcium mobilization; shares compounds with ANO1 block; TMEM16A/YFP HEK293, Fluo4 calcium mobilization; calcium response (% of ionomycin), % at 10 µM; 2,300 tested, 2% active;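 active means duplicate-averaged calcium signal over 20% of the ionomycin maximum, relative to buffer baseline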;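 further: each well's signal is peak minus trough fluorescence divided by its pre-addition baseline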
YFP-HEK293 quench – parental YFP-HEK293 iodide quench counter-screen activity; shares compounds with ANO1 block; ionomycin; YFP ratio F(max-min)/F0 at 10 µM; 2,300 tested, under 10 active; AID 652233;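 active means yellow fluorescent protein signal ratio exceeding the buffer control mean by over 5 SD of those controls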;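 further: ratio is mean of duplicate wells from kinetic YFP trace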
ClC-1 inh – blocks the rat ClC-1 voltage-dependent chloride channel | shares compounds with ANO1 block | CHO ClC-1-YFP, iodide influx fluorescence quench; iodide control reads 0, buffer control 100 | ratio percent, % at 10 µM | 2,300 tested, under 10 active;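 active means duplicate-mean ratio percent above the mean of iodide-only control wells, which defines zero, plus 5 of their SD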;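 further: higher percent means stronger block of ClC-1 iodide influx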
Numbers stand for hits. Compounds with a hit are over-represented: about 2.7% of the library has one in this group of screens. Unless noted, no stated cut-off is given here; in the data, active means inhibition above about 43%; inactive means the rest.

Results for CCOc1cc(/C=C2/C(=O)NC(=O)N(c3ccc(CC)cc3)C2=O)ccc1OC(=O)c1cccs1 ?
ANO1 block: inactive; FID counter: inactive; PP5 primary: inactive; TMEM16A act: inactive; PP1 inh: inactive; PREPL inhibitor: 48; PREPL confirm: 52

How did CC1=C[C@@H]2c3cccc4[nH]cc(c34)C[C@H]2N(C)C1 do in these assays?
ANO1 block: inactive; FID counter: inactive; PP5 primary: inactive; TMEM16A act: -14; PP1 inh: inactive; PREPL inhibitor: 58; PREPL confirm: 44

What do the screens show for `COc1ccc2c(c1)[nH]c1c(C)nccc12`?
ANO1 block: inactive; PP5 primary: inactive; TMEM16A act: inactive; PP1 inh: inactive; PREPL inhibitor: inactive

Results for CC(C)Cc1[nH]c(=O)c(C#N)c2c1CCC2 ?
ANO1 block: inactive; FID counter: inactive; PP5 primary: inactive; TMEM16A act: inactive; PP1 inh: inactive; PREPL inhibitor: 75; PREPL confirm: 66

How did O=[N+]([O-])c1ccc(-[n+]2c(-c3ccccc3)cc(-c3ccccc3)cc2-c2ccccc2)cc1 do in these assays?
ANO1 block: inactive; FID counter: inactive; PP5 primary: inactive; TMEM16A act: inactive; PP1 inh: inactive; PREPL inhibitor: 43; PREPL confirm: inactive

How did COc1ccc2c(c1)c(C(=O)CN1CCC3(CC1)OCCO3)c(C)n2Cc1ccccc1 do in these assays?
ANO1 block: inactive; FID counter: inactive; PP5 primary: inactive; TMEM16A act: inactive; PP1 inh: inactive; PREPL inhibitor: 58; PREPL confirm: 49

Results for CC(=O)N[C@@H]1CC[C@@]2(O)[C@H]3Cc4ccc(O)c5c4[C@@]2(CCN3CC2CC2)[C@@H]1O5 ?
TMEM16A act: inactive; PREPL inhibitor: inactive

What do the screens show for `CCCN1CCC(NC2CCC(O)CC2)CC1` (stereo unspecified)?
ANO1 block: inactive; FID counter: inactive; PP5 primary: inactive; TMEM16A act: inactive; PP1 inh: inactive; PREPL inhibitor: inactive

Results for CCC(=NCCc1c[nH]c2ccccc12)c1c(O)n(-c2ccc(C)cc2)c(=O)[nH]c1=O ?
ANO1 block: inactive; FID counter: inactive; PP5 primary: inactive; TMEM16A act: inactive; PP1 inh: inactive; PREPL inhibitor: 44; PREPL confirm: 46

Results for C1=NCCc2c1[nH]c1ccccc21 ?
ANO1 block: inactive; PP5 primary: inactive; TMEM16A act: inactive; PP1 inh: inactive; PREPL inhibitor: inactive

How did COc1ccc2c3c([nH]c2c1)C(C)=NCC3 do in these assays?
ANO1 block: inactive; FID counter: inactive; PP5 primary: inactive; TMEM16A act: inactive; PP1 inh: inactive; PREPL inhibitor: 71; PREPL confirm: inactive

How did CCN1CCN(CC(=O)c2c(C)n(Cc3ccccc3)c3ccc(OC)cc23)CC1 do in these assays?
ANO1 block: inactive; FID counter: inactive; PP5 primary: inactive; TMEM16A act: inactive; PP1 inh: inactive; PREPL inhibitor: inactive

What do the screens show for `COC(=O)C1=C(c2ccc(OC)c(OC)c2)C[C@@H]2CC[C@H]1N2C(=O)NC(C)C`?
PP5 primary: inactive; TMEM16A act: inactive; PP1 inh: inactive; PREPL inhibitor: inactive

How did O=C(c1ccc(F)c([N+](=O)[O-])c1)N1CC2CC(C1)c1cccc(=O)n1C2 (stereo unspecified) do in these assays?
ANO1 block: inactive; FID counter: inactive; PP5 primary: inactive; TMEM16A act: inactive; PP1 inh: inactive; PREPL inhibitor: inactive

How did O=[N+]([O-])c1ccccc1CCl do in these assays?
PP5 primary: inactive; TMEM16A act: inactive; PP1 inh: inactive; PREPL inhibitor: inactive

Results for CC1=NCCc2c1[nH]c1cc(O)ccc21 ?
ANO1 block: inactive; PP5 primary: inactive; TMEM16A act: inactive; PP1 inh: inactive; PREPL inhibitor: 51; PREPL confirm: inactive

How did CCCCc1nc2ccccc2c(=O)n1-c1ccccc1O do in these assays?
ANO1 block: inactive; FID counter: inactive; PP5 primary: inactive; TMEM16A act: inactive; PP1 inh: inactive; PREPL inhibitor: 111; PREPL confirm: inactive

What do the screens show for `COC(=O)C1=C(c2cccc(OCc3ccccc3)c2)C[C@@H]2CC[C@H]1N2C(=O)NCCCOC(C)C`?
PP5 primary: inactive; TMEM16A act: inactive; PP1 inh: inactive; PREPL inhibitor: 46; PREPL confirm: inactive

How did O=[N+]([O-])c1ccccc1-c1cc(-c2ccccc2)cc(-c2ccccc2)[n+]1Cc1ccccc1Cl do in these assays?
ANO1 block: inactive; PP5 primary: inactive; PP1 inh: inactive; PREPL inhibitor: 51; PREPL confirm: 49

What do the screens show for `CC(=NCCc1c[nH]c2ccccc12)c1c(O)n(Cc2ccccc2)c(=O)[nH]c1=O`?
ANO1 block: 25; FID counter: inactive; PP5 primary: inactive; TMEM16A act: inactive; PP1 inh: inactive; PREPL inhibitor: 43; PREPL confirm: inactive; TMEM16A reconf: inactive; HEK293 Ca mobil: 31%; YFP-HEK293 quench: inactive; ClC-1 inh: inactive

Results for C1CC2OC2CC1C1CO1 (stereo unspecified) ?
PP5 primary: inactive; TMEM16A act: inactive; PP1 inh: inactive; PREPL inhibitor: inactive

Results for N#CC1C(C#N)C2CCC1C1C2N1c1ccccc1 (stereo unspecified) ?
TMEM16A act: inactive

What do the screens show for `O=C([O-])c1ccc(-[n+]2c(-c3ccccc3)cc(-c3ccccc3)cc2-c2ccccc2)cc1`?
ANO1 block: inactive; PP5 primary: inactive; TMEM16A act: inactive; PP1 inh: inactive; PREPL inhibitor: inactive

What do the screens show for `C#C[C@]1(O)[C@H](O)CC2C3CC[C@H]4C[C@@H](O)CC[C@]4(C)C3CC[C@@]21C` (stereo partly specified)?
PREPL inhibitor: inactive

How did CN1C(=O)NC(=O)C2(CCCC2)C1=O do in these assays?
TMEM16A act: inactive

Results for Clc1ccc(C[n+]2c(-c3ccccc3)cc(-c3ccccc3)cc2-c2ccccc2)cc1 ?
ANO1 block: 25; PP5 primary: inactive; TMEM16A act: inactive; PP1 inh: inactive; PREPL inhibitor: 71; PREPL confirm: 63

Source: PubChem
